IDE exosite inh = exo-site inhibitors of human insulin-degrading enzyme. purified IDE, FL-6b probe fluorescence polarization; active compounds read low. z-score at 20 µM. 17,000 compounds, 6.3% hits;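 active = z-score of -3 or lower, meaning strong loss of probe binding signal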;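 also: His-tagged human IDE residues 42-1019 made in E. coli with 30 nM FL-6b probe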
Target sequence (P14735 42-1019 limits assumed): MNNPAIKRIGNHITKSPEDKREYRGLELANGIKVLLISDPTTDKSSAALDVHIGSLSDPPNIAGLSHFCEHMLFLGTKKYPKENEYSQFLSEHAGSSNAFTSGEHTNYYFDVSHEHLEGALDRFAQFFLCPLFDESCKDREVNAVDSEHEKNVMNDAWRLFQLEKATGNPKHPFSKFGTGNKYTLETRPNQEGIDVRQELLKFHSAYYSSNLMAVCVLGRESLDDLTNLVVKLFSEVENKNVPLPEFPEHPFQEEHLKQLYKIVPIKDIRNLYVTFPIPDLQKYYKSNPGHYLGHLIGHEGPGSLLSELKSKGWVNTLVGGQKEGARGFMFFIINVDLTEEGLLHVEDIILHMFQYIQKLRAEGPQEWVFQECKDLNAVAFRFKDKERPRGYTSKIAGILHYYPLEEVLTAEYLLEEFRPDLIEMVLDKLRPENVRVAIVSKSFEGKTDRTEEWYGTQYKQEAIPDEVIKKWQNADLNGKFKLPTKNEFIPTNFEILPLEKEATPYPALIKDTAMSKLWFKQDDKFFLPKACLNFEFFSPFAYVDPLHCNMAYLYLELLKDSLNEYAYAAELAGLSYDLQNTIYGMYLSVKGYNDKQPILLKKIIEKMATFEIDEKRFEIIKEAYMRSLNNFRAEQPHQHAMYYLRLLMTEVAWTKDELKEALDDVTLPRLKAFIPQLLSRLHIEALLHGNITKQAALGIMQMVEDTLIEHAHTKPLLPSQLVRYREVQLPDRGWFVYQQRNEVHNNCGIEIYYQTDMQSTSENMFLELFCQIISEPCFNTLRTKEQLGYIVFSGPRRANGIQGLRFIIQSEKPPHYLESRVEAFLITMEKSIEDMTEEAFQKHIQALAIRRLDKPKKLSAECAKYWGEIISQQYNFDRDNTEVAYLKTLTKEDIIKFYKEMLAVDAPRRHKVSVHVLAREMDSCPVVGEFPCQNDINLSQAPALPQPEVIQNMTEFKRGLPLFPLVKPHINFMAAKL
Starred values were filed as active, the others as inactive; ! = repeats disagree. The full list was thinned out, with hits kept by preference.

SMILES	IDE exosite inh
O=C(c1ccc(F)cc1)N1CCCCN2[C@H](CO)[C@@H](c3ccc(/C=C/c4ccccc4)cc3)[C@@H]2C1	0.98
OC[C@H]1[C@@H](c2ccc(/C=C/c3ccccc3)cc2)[C@@H]2CN(Cc3cccnc3)CCCCN12	-4.4*
C[C@H]1CCCCO[C@H](CN(C)S(=O)(=O)c2ccccc2)[C@@H](C)CN([C@@H](C)CO)C(=O)c2cc(NC(=O)Nc3ccc4c(c3)OCO4)ccc2O1	0.22
C[C@@H]1CN([C@H](C)CO)S(=O)(=O)c2ccc(C#Cc3ccccc3F)cc2O[C@H]1CN(C)C(=O)Cc1cccnc1	0.96
CCCC(=O)Nc1ccc2c(c1)C(=O)N(C)C[C@@H](OC)[C@H](C)CN(Cc1cc(-c3ccccc3)on1)[C@H](C)CO2	1.4
Cc1ccc(-c2ccc([C@H]3[C@@H](CO)N4C(=O)CN(C(=O)c5cccnc5)C[C@@H]34)cc2)cc1	-1.7
O=C(NCC[C@H]1CC[C@@H](NC(=O)c2ccccc2F)[C@@H](CO)O1)c1cnccn1	1.3
C[C@@H]1CN([C@@H](C)CO)C(=O)c2cc(NC(=O)Nc3cccc4ccccc34)ccc2O[C@@H](C)CCCCO[C@@H]1CN(C)S(=O)(=O)c1cn(C)cn1	-3.9*
N#C[C@H]1[C@@H](c2ccc(C#CCC3CCCC3)cc2)[C@H](CO)N1C(=O)c1ccccn1	4.5
COCCNC(=O)C[C@@H]1CC[C@@H]2[C@@H](COc3ccc(NS(=O)(=O)c4ccc(Cl)cc4)cc3C(=O)N2C)O1	-0.3
CCCC#Cc1ccc([C@H]2[C@@H](CO)N3C(=O)CN(C(=O)Nc4cc(F)ccc4F)C[C@@H]23)cc1	3.7
CCC(=O)N1CC(=O)N2[C@H](CO)[C@H](c3ccc(-c4cccnc4)cc3)[C@H]2C1	-3.1*
N#C[C@H]1[C@H](c2ccccc2-c2ccccc2)[C@@H](CO)N1C(=O)Cc1ccncc1	1.5
O=C(C1CCC1)N1CC(=O)N2[C@H](C1)[C@H](c1ccc(-c3cccnc3)cc1)[C@@H]2CO	0.94
N#C[C@H]1[C@@H](c2ccccc2C2=CCCCC2)[C@@H](CO)N1C(=O)Nc1ccccc1F	-0.05
CCCNC(=O)N1[C@H](C#N)[C@H](c2ccccc2-c2ccc(OC)cc2)[C@@H]1CO	-0.71
CCC(=O)N1[C@H](CO)[C@@H]2c3ccccc3N(C(=O)c3cnccn3)C[C@@H]21	0.33
O=C(NC1CCCCC1)N1CC(=O)N2[C@H](CO)[C@@H](c3ccc(-c4cccc(F)c4)cc3)[C@@H]2C1	-13*
O=C1CN(Cc2ccc(F)cc2)C[C@@H]2[C@@H](c3ccc(-c4cccnc4)cc3)[C@@H](CO)N12	-0.31
Cc1cccc(-c2ccc([C@H]3[C@H](CO)N4C(=O)CN(C(=O)c5cccnc5)C[C@@H]34)cc2)c1	-9.6*
C/C=C/c1cccc(-c2nc(C(=O)NCCN3CCCCC3)cc3c2[C@H](CCO)N([S@@](=O)C(C)(C)C)C3)c1	2.1
O=C(NC[C@@H]1[C@H](c2ccccc2)[C@@H](CO)N1C(=O)Cc1ccncc1)C1CCC1	-0.97
COc1ccc(NC(=O)N2[C@@H]3CNC[C@H]2C3c2ccc(-c3ccccc3C)cc2)cc1 (stereo not given in full)	-4.6*
COc1cccc(C#Cc2ccc([C@H]3[C@@H](CO)N4C(=O)CN(C(=O)c5ccccc5)C[C@H]34)cc2)c1	-3.8*
COC(=O)C[C@@H]1C[C@@H]2c3cc(NC(=O)c4ccc5c(c4)OCO5)ccc3O[C@@H]2[C@@H](CO)O1	-0.27
SMILES	IDE exosite inh
O=C(C[C@@H]1C[C@@H]2c3cc(NC(=O)C4CCC4)ccc3O[C@@H]2[C@H](CO)O1)NC1CCCC1	-0.69
CN(C)C(=O)c1cccc(-c2ccccc2[C@@H]2[C@H](C#N)N(C(=O)C3CCC3)[C@H]2CO)c1	2.4
CCCC#Cc1ccc([C@@H]2[C@H]3CN(C(=O)c4cccnc4)CC(=O)N3[C@H]2CO)cc1	-0.027
C(=C\c1ccc(C2[C@@H]3CN(Cc4cocn4)C[C@H]2N3)cc1)/c1ccccc1 (stereo not given in full)	-0.39
O=C(c1cnccn1)N1CC(=O)N2[C@H](C1)[C@@H](c1ccc(-c3ccccc3)cc1)[C@@H]2CO	-6*
O=C(c1cnccn1)N1CC(=O)N2[C@@H](CO)[C@@H](c3ccc(-c4ccc(F)cc4)cc3)[C@@H]2C1	3.1
N#C[C@H]1[C@@H](c2ccccc2C2=CCCCC2)[C@H](CO)N1C(=O)C1CCOCC1	3.5
CCCNC(=O)N1C[C@H](O)COC[C@H]2O[C@@H](CC(=O)OC)CC[C@@H]21	0.93
CCCNC(=O)N1CC(=O)N2[C@H](C1)[C@@H](c1ccc(C#Cc3cccc(OC)c3)cc1)[C@@H]2CO	0.17
O=C(C[C@H]1CC[C@H]2NC[C@H](O)COC[C@@H]2O1)NCc1ccc2c(c1)OCO2	0.76
Cc1cccc(-c2ccc([C@H]3[C@@H](CO)N4CCCCN(S(=O)(=O)c5ccccc5F)C[C@@H]34)cc2)c1	-0.051
COc1ccc2c3c(n(C)c2c1)[C@H](CO)N(C(C)=O)CC31CN(S(=O)(=O)c2ccccc2)C1	0.21
Cc1ccc(-c2ccc([C@H]3[C@@H](CO)N4C(=O)CN(C(=O)c5cccnc5)C[C@H]34)cc2)cc1	-3.1*
O=C(NC1CCCC1)N1CCCCN2[C@H](CO)[C@@H](c3ccc(-c4ccccc4)cc3)[C@H]2C1	1.8
COCC(=O)N1CC(=O)N2[C@H](C1)[C@@H](c1ccc(-c3ccccc3F)cc1)[C@@H]2CO	-2.6
Cc1ccccc1-c1ccc([C@H]2[C@H]3CN(C(=O)c4cccnc4)CC(=O)N3[C@H]2CO)cc1	-2
Cc1cccc(-c2ccc([C@@H]3[C@H](CO)N4CCCCN(S(=O)(=O)c5cn(C)cn5)C[C@@H]34)cc2)c1	-20*
COc1cccc(NC(=O)N2[C@@H]3CNC[C@H]2C3c2ccc(-c3cccnc3)cc2)c1 (stereo not given in full)	-0.47
c1cncc(-c2ccc(C3[C@@H]4CN(Cc5ccc6c(c5)OCO6)C[C@H]3N4)cc2)c1 (stereo not given in full)	-1.1
O=C(Cc1ccccn1)N1CC(=O)N2[C@H](CO)[C@@H](c3ccc(-c4ccc(F)cc4)cc3)[C@@H]2C1	2.1
CNC(=O)C[C@H]1CC[C@H]2[C@H](COc3ccc(NS(=O)(=O)c4ccc(F)cc4)cc3C(=O)N2C)O1	-0.44
Cc1noc(C)c1NC(=O)Nc1ccc2c(c1)C(=O)N(C)[C@@H]1CC[C@H](CC(=O)N[C@H]3CCN(Cc4ccccc4)C3)O[C@@H]1CO2	-0.21
COc1ccc2c3c(n(C)c2c1)[C@H](CO)N(Cc1cccc(Cl)c1)CC31CCN(C(=O)C2CC2)CC1	-1.6
COc1ccc2c3c(n(C)c2c1)[C@@H](CO)N(C)CC31CN(S(=O)(=O)c2cccc(C)c2)C1	-1.9
CCCN(C)C[C@H]1OCCCC[C@H](C)Oc2ccc(NC(=O)CCCN(C)C)cc2C(=O)N([C@H](C)CO)C[C@@H]1C	1.3
CCC(=O)N1CCCCN2[C@@H](CO)[C@@H](c3ccc(C#Cc4cccnc4)cc3)[C@@H]2C1	-3.1*
CC(=O)N1[C@H](CO)[C@@H]2c3ccccc3N(C(=O)c3ccc(F)cc3)C[C@@H]21	-0.32
O=C(Nc1ccccc1)N1CCCCN2[C@@H](CO)[C@@H](c3ccc(C#Cc4ccccn4)cc3)[C@@H]2C1	-2.1

Compound activity as filed in PubChem.
